Where “and” joins values, the source holds several entries; their conditions need not be identical. Identical values can stand only once. Results filed as inconclusive are left out. Some structures have more than one record in an assay (separate samples or runs), and their calls can disagree. Calls of active or inactive are those of the source. Unless noted, the call rests on the fitted dose curve; in most records, active means well fitted curve in the direction sought with a large enough effect; inconclusive means small, poorly fitted or top-dose-only effect, or another doubt; inactive means no such curve, though single readings can be large; an effect the other way counts as inactive or inconclusive. Numbered stars: 1 amine (or outer) side, 2 acyl side, 3 side chain; on linkers, the order of the positions; unused ones are H or OH. Bridge positions count the residues as written; N and C are the ends. Square brackets hold non-standard residues; d marks the D form. Peptide text beside a SMILES is read from it. I, II: the chains in the order shown. Actinocin(9to1) = Cc1c2oc3c(C)ccc(C(=O)[*:1])c3nc-2c(C(=O)[*:2])c(N)c1=O; NMeV = CN[C@H](C(=O)O)C(C)C; Sar = CNCC(=O)O
Experiments:
[1] = qHTS assay for small molecule agonists of the antioxidant response element (ARE) signaling pathway measured by Nrf2-dependant transcriptional activity (AID 720636; active means well fitted curve in the direction sought with a large enough effect in the repeat runs; an effect the other way counts as inactive or inconclusive; further: potency means the concentration at half of the fitted maximal effect)
How it was run: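 ARE-luc HepG2 cells carrying an Nrf2-responsive luciferase reporter were plated in medium with 1% dialyzed FBS, left 6 hr at 37 C to attach, then exposed to compound for 16 hr. Luciferase luminescence was read after ONE-Glo addition.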

[2] = qHTS assay for small molecule agonists of the antioxidant response element (ARE) signaling pathway measured by Nrf2-dependant transcriptional activity - cell viability counter screen (AID 720653; active means well fitted curve in the direction sought with a large enough effect in the repeat runs; an effect the other way counts as inactive or inconclusive; further: on the % scale 0 is the no-effect control and ±100 the full control effect); settings: ARE-bla HepG2 viability, CellTiter-Glo ATP luminescence, 16 h; stronger effect = lower value
How it was run: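 ARE-bla HepG2 cells treated with compounds for 16 h at 37C; this counter screen measures viability as intracellular ATP by CellTiter-Glo luminescence after 30 min at room temperature.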

[3] = qHTS Assay for Identifying Gametocytocidal Compounds (AID 743244); further: potency means the concentration at half of the fitted maximal effect;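 on max response: on the % scale 0 is the no-effect control and ±100 the full control effect; actives lower the fluorescent signal which means gametocytes are killed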; settings: P. falciparum 3D7 stage III-V gametocytes, alamarBlue, 72 h; max response: stronger effect = lower value
How it was run: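 3D7 gametocytes, stages III–V, 20,000/well; cpd 72 h, 37 °C/5% CO2; + alamarBlue 24 h; fluor. Ex 525/Em 598.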

[4] = molecular target: T1, Hexokinase-4 (Homo sapiens) + Glucokinase regulatory protein (Homo sapiens) (UniProt P35557+Q14397); experiment: qHTS assay for inhibitors of recombinant human GCK-GKRP interaction: Diaphorase-coupled assay (AID 743205)
T1 sequence (P35557 whole entry, looked up): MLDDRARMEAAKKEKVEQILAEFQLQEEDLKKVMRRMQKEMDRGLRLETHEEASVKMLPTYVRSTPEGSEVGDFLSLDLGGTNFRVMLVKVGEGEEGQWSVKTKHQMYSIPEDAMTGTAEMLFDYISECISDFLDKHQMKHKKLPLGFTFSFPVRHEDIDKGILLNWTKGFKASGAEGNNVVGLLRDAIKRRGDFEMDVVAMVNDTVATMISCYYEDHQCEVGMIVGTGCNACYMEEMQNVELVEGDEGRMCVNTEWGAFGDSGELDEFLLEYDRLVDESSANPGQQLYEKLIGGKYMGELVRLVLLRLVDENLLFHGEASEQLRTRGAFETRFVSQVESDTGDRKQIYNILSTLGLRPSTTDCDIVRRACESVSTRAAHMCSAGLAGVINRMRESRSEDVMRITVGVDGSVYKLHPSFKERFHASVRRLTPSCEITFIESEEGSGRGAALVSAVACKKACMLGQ
T1 sequence (Q14397 whole entry, looked up): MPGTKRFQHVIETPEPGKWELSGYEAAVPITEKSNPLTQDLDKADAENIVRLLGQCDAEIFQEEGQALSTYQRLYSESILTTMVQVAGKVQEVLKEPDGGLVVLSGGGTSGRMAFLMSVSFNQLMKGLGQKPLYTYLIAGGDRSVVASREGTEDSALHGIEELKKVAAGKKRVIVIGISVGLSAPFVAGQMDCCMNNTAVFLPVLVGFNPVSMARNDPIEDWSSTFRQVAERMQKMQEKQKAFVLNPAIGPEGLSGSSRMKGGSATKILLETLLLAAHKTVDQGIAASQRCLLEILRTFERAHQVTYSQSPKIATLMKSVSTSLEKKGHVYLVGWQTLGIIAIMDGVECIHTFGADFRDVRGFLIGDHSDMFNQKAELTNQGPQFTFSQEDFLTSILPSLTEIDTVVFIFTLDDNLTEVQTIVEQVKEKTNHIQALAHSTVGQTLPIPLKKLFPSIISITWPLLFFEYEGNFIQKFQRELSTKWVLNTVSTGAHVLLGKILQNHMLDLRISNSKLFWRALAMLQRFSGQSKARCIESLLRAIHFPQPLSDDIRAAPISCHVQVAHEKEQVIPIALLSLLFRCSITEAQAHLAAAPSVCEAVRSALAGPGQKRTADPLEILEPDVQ
How it was run: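 GST-GCK (10 nM) with FLAG-GKRP (10 nM), 5 mM glucose and 0.4 mM ATP in pH 7.6 Hepes; compounds preincubated 20 min with substrate. G6PDH/diaphorase coupling converts resazurin to resorufin, read kinetically (ex 525/em 590 nm) for 30 min.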

[5] = molecular target: T1, Hexokinase-4 (Homo sapiens) + Glucokinase regulatory protein (Homo sapiens); experiment: qHTS assay for inhibitors of recombinant human GCK-GKRP interaction: ADP-Glo assay (AID 743206);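 further: plate controls were DMSO plus enzyme for no effect and no enzyme for full effect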
How it was run: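 GST-GCK and FLAG-GKRP (15 nM each in the dispensed mix, with 2 uM S6P) react with 0.4 mM ATP and 5 mM glucose (final) in Hepes pH 7.6 for 60 min at room temperature. ADP is measured by ADP-Glo luminescence.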

[6] = molecular target: T1, Hexokinase-4 (Homo sapiens) + Glucokinase regulatory protein (Homo sapiens); experiment: qHTS assay for inhibitors of recombinant human GCK-GKRP interaction: HTRF assay (AID 743207);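 further: 0% = DMSO with GCK present and -100% = DMSO wells lacking GCK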
How it was run: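 GST-GCK and FLAG-GKRP (5 nM each) were combined with 2 uM S6P in pH 7.1 Hepes/MgCl2/KCl/DTT buffer, then compound and anti-FLAG XL665/anti-GST K antibodies were added. After 60 min at room temperature, HTRF 665/615 nm emission was read.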

[7] = qHTS assay for small molecule antagonists of the retinoid-related orphan receptor gamma (ROR-gamma) signaling pathway - cell viability counter screen (AID 720652; active means well fitted curve in the direction sought with a large enough effect in the repeat runs; an effect the other way counts as inactive or inconclusive;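 further: compound exposure lasted 16 hr before ATP read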; further: potency means the concentration at half of the fitted maximal effect)
How it was run: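 CHO cells carrying TET-inducible ROR and RORE-luciferase reporter, plated 5 hr, then dosed with compound plus doxycycline. After 16 hr at 37 C, viability read as intracellular ATP by CellTiter-Glo luminescence.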

[8] = qHTS assay for cell viability of HEK293 cells (AID 743288); settings: ATP luminescence (CellTiter-Glo), 18 h, stronger effect = lower value; further: on the % scale 0 is the no-effect control and ±100 the full control effect; nearly all actives have a fitted effect of over 50% in size
How it was run: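 Parental HEK293 cells were seeded at 2,000 cells/well, rested at least 5 h at 37 C, then exposed to compounds in DMSO for 18 h at 37 C. Viability was read as ATP-dependent luciferase luminescence after 30 min at room temperature.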

[9] = qHTS assay for cell viability of the p53RE-bla HCT-116 cell line (AID 743292); further: on the % scale 0 is the no-effect control and ±100 the full control effect; nearly all actives have a fitted effect of over 55% in size
How it was run: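 CellSensor p53RE-bla HCT-116 cells, 4,000/well, preincubated 5 h at 37 C, then exposed to compounds in DMSO for 16 h at 37 C. Viability read as CellTiter-Glo luminescence (intracellular ATP) after 30 min at room temperature.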

[10] = qHTS profiling for inhibitors of Plasmodium falciparum (3D7) proliferation (AID 743322);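 further: infected erythrocytes exposed to compound for 72 h before lysis; 100% = DMSO vehicle wells and 0% = 0.29 µM artemisinin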; settings: P. falciparum 3D7 proliferation; at 28.7 µM (top of the series) unless noted
How it was run: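 Erythrocytes infected with P. falciparum (0.3% parasitemia, 2.5% hematocrit) incubated with compounds 72 h at 37 C, 5% CO2. Lysis with saponin/Triton buffer containing SYBR Green I, overnight at room temperature in the dark; DNA fluorescence (485/535 nm) normalised to 0.29 uM artemisinin and DMSO.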

Oc1c(I)cc(Cl)c2cccnc12
inactive: max response [2] -8.01%
active: Potency [1] 5.96 µM | Potency [3] 7.94 µM

CNCCC=C1c2ccccc2CCc2ccccc21
inactive: outcome [4] | outcome [5] | outcome [6]

C=C(CC)C(=O)c1ccc(OCC(=O)O)c(Cl)c1Cl
inactive: Potency [7] | max response [2] 6.68% | max response [8] -7.15% | outcome [9]

O=C(O)CCCCC(=O)O
inactive: Potency [1] | Potency [7] | max response [2] 6.35% | max response [3] -5.63% | max response [8] 0.134% | outcome [9]

C=CCc1ccc(O)c(OC)c1
inactive: Potency [1] | Potency [7] | max response [2] -2.21% and -7.34% | max response [3] 4.9% | max response [8] -4.89% and -5.68% | outcome [9]

CC(C)C[C@H]1C(=O)N2CCC[C@H]2[C@]2(O)O[C@](NC(=O)[C@@H]3C=C4c5cccc6[nH]c(Br)c(c56)C[C@H]4N(C)C3)(C(C)C)C(=O)N12
inactive: outcome [4] | outcome [5] | outcome [6]

O=c1ccc2ccccc2o1
inactive: Potency [1] | Potency [7] | max response [2] 0.83% and -14.1% and -0.794% | max response [3] 15.4% | max response [8] 8.9% and -9.16% and -5.08% | outcome [9]

Cc1c2oc3c(C)ccc(C(=O)N[C@@H]4C(=O)N[C@H](C(C)C)C(=O)N5CCC[C@H]5C(=O)N(C)CC(=O)N(C)[C@@H](C(C)C)C(=O)O[C@@H]4C)c3nc-2c(C(=O)N[C@@H]2C(=O)N[C@H](C(C)C)C(=O)N3CCC[C@H]3C(=O)N(C)CC(=O)N(C)[C@@H](C(C)C)C(=O)O[C@@H]2C)c(N)c1=O (I: T[dV]P[Sar][NMeV] / II: T[dV]P[Sar][NMeV]; ester I:1-I:C, II:1-II:C; linker I:N-II:N via Actinocin(9to1))
inactive: max response [2] -29.7% and -9.89% | outcome [9]
active: Potency [7] 0.106 µM | Potency [3] 0.0708 µM

CC/C(=C(/CC)c1ccc(O)cc1)c1ccc(O)cc1
inactive: Potency [1] | max response [2] 6.27% and -6.2% | max response [3] 26.7% | max response [8] -28.4% and -12.5% | outcome [9]

N[C@H](CO)C(=O)O
inactive: outcome [4] | outcome [5] | outcome [6] | max response [3] 0.963% and 16.2%

CC(=O)Oc1ccc(C(c2ccc(OC(C)=O)cc2)c2ccccn2)cc1
inactive: Potency [1] | Potency [7] | max response [2] 4.78% | max response [3] 7.87% | max response [8] -9.96%

Oc1ccc(O)cc1
inactive: max response [2] -23.3% | outcome [4] | outcome [5] | outcome [6] | max response [8] -28.2%

O=C1OC(c2ccc(O)cc2)(c2ccc(O)cc2)c2ccccc21
inactive: Potency [1] | Potency [7] | max response [2] 4.44% and -20.6% | max response [3] 7.07% | max response [8] -1.91% and -6.06% | outcome [9]

CC(O)C(=O)O (stereo not drawn)
inactive: Potency [1] | Potency [7] | max response [2] -3.07% | max response [3] -6.68% | max response [8] 1.72% | outcome [9]

C[C@@H]1C(=O)NC2=Nc3cccc(Cl)c3CN21
inactive: outcome [4] | outcome [5] | outcome [6] | max response [3] -15.6% and 9.95%

COc1cccc2c1C(=O)c1c(O)c3c(c(O)c1C2=O)C[C@@](O)(C(C)=O)C[C@@H]3O[C@H]1C[C@H](N)[C@H](O)[C@H](C)O1
active: Potency [7] 13.3 µM | Potency [3] 6.31 µM
inactive: outcome [9]

CC(=O)O[C@]1(C(C)=O)CC[C@H]2[C@@H]3C[C@H](C)C4=CC(=O)CC[C@]4(C)[C@H]3CC[C@@]21C
inactive: Potency [1] | Potency [7] | max response [2] -14.4% and -14.9% | outcome [9]

CCCC1O[C@@H]2C[C@H]3[C@@H]4CCC5=CC(=O)C=C[C@]5(C)[C@H]4[C@@H](O)C[C@]3(C)[C@]2(C(=O)CO)O1 (stereo partly drawn)
inactive: outcome [4] | outcome [5] | outcome [6] | max response [3] -5.95% and 18.2%

CC(C)(Oc1ccc(Cl)cc1)C(=O)O
inactive: Potency [1] | max response [2] 10.5% | max response [3] 6.9% | max response [8] -4.41% | outcome [9]

COC1=CC(=O)C[C@@H](C)[C@]12Oc1c(Cl)c(OC)cc(OC)c1C2=O
inactive: Potency [1] | Potency [7] | max response [2] 2.34% | max response [3] 1.7% | max response [8] -14.5% | outcome [9]

COc1cccc2c1C(=O)c1c(O)c3c(c(O)c1C2=O)C[C@@](O)(C(=O)CO)C[C@@H]3O[C@H]1C[C@H](N)[C@H](O)[C@H](C)O1
active: Potency [7] 23.7 µM | Potency [3] 526 nM and 2.82 µM
inactive: Potency [1] | max response [3] -8.37% | outcome [9]
-4.76%: remaining parasite growth % (stronger effect = lower value) [10]

Source: PubChem BioAssay (NCATS)
